# PMC4552634, “A New Set of Chemical Starting Points with Plasmodium falciparum Transmission-Blocking Potential for Antimalarial Drug Discovery” (PLoS ONE, 2015)
# Out of some 13,000 compounds screened, about 3,200 (25%) showed an effect of 50% or more. The list shows a part of the results.
# System: P. falciparum stage V gametocytes
# Set-up: BacTiter-Glo ATP luminescence viability of purified stage V gametocytes in 384-well plates, per cent inhibition versus DMSO
# Conditions: 48 h, 5 µM; inhibitor
row,SMILES,% Inhibition
1,Cc1ccc(C)c(Sc2ccc(NC(=O)CN3CCN(C(=O)c4ccco4)CC3)cc2)c1 [TCMDC-124860],-17.66%
2,CCn1c(-c2nonc2N)nc2c(-c3cc4ccccc4s3)ncc(C(=O)N3CCC(N)C3)c21 (stereo not drawn) [TCMDC-135281],101.1%
3,COc1ccc(-n2ccnc2SCC(=O)Nc2cc(Cl)ccc2OC)c(OC)c1 [TCMDC-125135],-9.787%
4,Cc1nc2nc(N)nc(N)c2c(C)c1Cc1ccc(O)cc1 [TCMDC-137637],-12.62%
5,Cc1nc(N)nc(N)c1-c1cc(Cl)c(Cl)c(Cl)c1 [TCMDC-137398],11.14%
6,Cc1cc(N2CCCN(C)CC2)nc(Nc2ccc(Br)cc2)n1 [TCMDC-137014],8.487%
7,NC(=O)N1CCN(Cc2ccc(Br)cc2)CC1 [TCMDC-137933],4.957%
8,CN1CCC(C(=O)Nc2cccc(-c3ccc(-c4nc5cc(C(F)(F)F)ccc5[nH]4)s3)c2)CC1 [TCMDC-132184],18.99%
9,CCC[C@@H]([C@@H](CC1CCCCC1)C(=O)N[C@H](C(=O)Nc1nccc(N)n1)C(C)(C)C)N(O)C=O [TCMDC-138127],6.724%
10,Clc1ccc(CNc2nc(NCCc3cnc[nH]3)nc(N3CCCC4CCCCC43)n2)cc1 (stereo not drawn) [TCMDC-139743],10.44%
11,COc1ccc2ncc(F)c(NC(=O)C3CCC(NCc4cc5cc(F)cc(F)c5[nH]4)CC3)c2n1 (stereo not drawn) [TCMDC-136455],25.24%
12,c1ccc(C(OCCC2CCN(Cc3cccc4cccnc34)CC2)c2ccccc2)cc1 [TCMDC-136047],-51.83%
13,CCn1c(-c2nonc2N)nc2c(-c3ccccc3)ncc(OCCCNCCCN3CCOCC3)c21 [TCMDC-135858],109%
14,CCNC(C)(C)CN(Cc1ccc(-c2ccc(C(F)(F)F)cc2)cc1)C(=O)Cn1c(CCc2cccc(F)c2F)nc(=O)c2ccccc21 [TCMDC-141047],102.8%
15,Cc1nc(Nc2ccc(F)cc2)nc(N2CCc3ccccc3C2C)c1CO (stereo not drawn) [TCMDC-141074],-64.94%
16,FC(F)(F)c1cnc(Sc2nnc(-c3ccco3)o2)c(Cl)c1 [TCMDC-125006],-49.8%
17,Cc1cc2[nH]c(-c3ccc(C(=O)NCCCN4CCN(c5cccc(Cl)c5)CC4)cc3F)nc2cc1Cl [TCMDC-140029],-4.793%
18,O=C(Nc1ccc(Cl)c(C(F)(F)F)c1)N[C@H]1CCN(CCCCCNC(=O)C2CC2c2ccc(Cl)c(Cl)c2)C1 (stereo partly drawn) [TCMDC-136274],80.05%
19,CCN(CCNC(=O)Nc1cc(C(F)(F)F)cc(C(F)(F)F)c1)c1cccc(C)c1 [TCMDC-140386],-30.95%
20,C[C@@H]1CC[C@H](NC(=O)[C@H](CC2CCCC2)NC(=O)N2CCNCC2)C(=O)CN1S(=O)(=O)c1ccccn1 [TCMDC-141571],57.62%
21,N#Cc1ccc(-c2ccc(C(=O)NCCCCN3CCC(c4ccc5c(c4OCc4ccncc4)CCCC5)CC3)cc2)cc1 [TCMDC-138732],54.86%
22,Cc1cccc2[nH]c(-c3cccc(-c4ccc(NC(=O)C(C)C(=O)NC(C)C)cc4)c3)nc12 (stereo not drawn) [TCMDC-132149],-14.66%
23,COc1ccc(CCNc2nc(NCc3ccccc3)c3cc(OC)c(OC)cc3n2)cc1OC [TCMDC-132017],95.97%

row,SMILES,% Inhibition
1,CCc1cn2c3c(cc(C(=O)N[C@@H](Cc4ccccc4)[C@H](O)CNCCOC)cc13)N(C)S(=O)(=O)CC2 [TCMDC-135799],12.82%
2,COc1ccc(NC(=O)c2ccc(Br)c(C)c2)cc1N1CCN(Cc2ccccc2)CC1 [TCMDC-139031],-19.8%
3,O=C(Cc1cnc[nH]1)Nc1cccc(-c2ccc(-c3nc4ccc(F)cc4[nH]3)cc2)c1 [TCMDC-136946],4.671%
4,O=c1cc(NCCNCc2cccc(-c3ccccc3)c2)[nH]c2ccccc12 [TCMDC-139376],20.69%
5,CN1CCN(c2ccnc3ccc(NC(=O)Cc4ccc(Br)c5ccccc45)cc23)CC1 [TCMDC-139254],0.9853%
6,CCOc1c(Br)cc(Br)cc1CNCCCCNc1nc2ccccc2[nH]1 [TCMDC-139968],0.6072%
7,COc1ccc(Cn2ccc3c4c(N)nc(N)nc4ccc32)cc1 [TCMDC-139862],105.9%
8,CN1CCCc2ccc(NC(=O)Nc3ccc(-c4ccccc4)cc3)cc2C1 [TCMDC-133730],-3.95%
9,CCCCCCCn1c(=N)n(CC(O)c2ccc(Cl)c(Cl)c2)c2ccccc21 (stereo not drawn) [TCMDC-124065],113.9%
10,CN(C)CC1CCCN1Cc1ccccc1-c1cnn(C)c(=O)c1Oc1ccc(F)cc1 (stereo not drawn) [TCMDC-135098],10.73%
11,CN1CCN(Cc2ccc(-c3cc4nccc(Nc5ccc(Oc6ccccc6)cc5)c4cc3Cl)o2)CC1 [TCMDC-138463],37.01%
12,CCOC(=O)c1c(CNc2ccncc2)n(C)c2cc(Br)c(OC(C)=O)cc12 [TCMDC-125700],-53.66%
13,COc1ccc2nccc(NC(=O)C3CCC(NCc4cnc(SC)c([N+](=O)[O-])c4)CC3)c2n1 (stereo not drawn) [TCMDC-131238],93.77%
14,COc1ccc2nccc([C@H](O)CN3CCC(NCc4cc(C)c5c(c4)OCCO5)CC3)c2n1 [TCMDC-136075],22.49%
15,Cc1cc(=O)c(-c2ccc(OCCSc3ccc(C(F)(F)F)cn3)cc2)c(C)[nH]1 [TCMDC-135289],67.89%
16,CCCCn1c(-c2ccco2)nc2c(c(=O)c3ccccc3n2C)c1=O [TCMDC-124920],70.03%
17,Cc1cc(N[C@@H](CC(C)C)C(=O)NCCc2ccccc2)nc(Nc2ccccc2)n1 [TCMDC-134742],-5.247%
18,Cc1nc2ccc3ccc(CNc4ccc(C(=O)N[C@@H](CCC(=O)O)C(=O)N[C@@H](Cc5cccs5)C(=O)O)c(F)c4)cc3c2c(=O)[nH]1 [TCMDC-137819],7.673%
19,COc1ccc(-c2ccc(CNC(=O)c3cccc(C#N)c3)c(F)c2)cc1CN1CCCN(C)CC1 [TCMDC-133367],3.232%
20,Cc1ccc2nc(C)cc(NN=Cc3ccccc3Cl)c2c1 [TCMDC-142062],-47.12%
21,N#Cc1ccc2c(c1)CCN(CCC1CCC(NC(=O)Nc3ccnc4ccccc34)CC1)C2 (stereo not drawn) [TCMDC-139289],-21.63%
22,COc1cc(C(=O)N2CCOC(CCN3CCC(c4ccc(Cl)cc4)CC3)(c3ccc(Cl)c(Cl)c3)C2)cc(OC)c1OC (stereo not drawn) [TCMDC-135566],-3.164%
23,O=C(Nc1ccc2oc(-c3ccc(Br)cc3)nc2c1)c1ccc([N+](=O)[O-])o1 [TCMDC-123698],17.72%

row,SMILES,% Inhibition
1,CCCCCCCCS(=O)(=O)NCCCC1CCN(CCCCCNC(=O)C=Cc2ccc(Cl)c(Cl)c2)CC1 [TCMDC-139588],108.5%
2,CCCCCCCN1CCC(CC(=O)Nc2ccnc3ccc(OC)cc23)C(CC)C1 (stereo not drawn) [TCMDC-139299],-28.07%
3,N#Cc1ccccc1S(=O)(=O)N1CCCC(CNC(=O)[C@H](CC2CCCCC2)NC(=O)c2cc3ccccc3s2)C1 (stereo partly drawn) [TCMDC-136558],-3.694%
4,Cc1noc(C)c1-c1ccc(C(=C2CCCCCCC2)c2ccc(O)cc2)cc1 [TCMDC-135872],-5.918%
5,COC(=O)c1cccc(CNCc2cccc(-c3csc(-c4nc5ccccc5[nH]4)c3)c2)c1 [TCMDC-132943],-44.21%
6,CCCCOc1ccc(/C=C/c2ccc(-c3c(C)[nH]c(C)c(Cl)c3=O)s2)cc1 [TCMDC-136086],60.63%
7,COc1cc2nc(Nc3ccc(Oc4ccccc4)cc3)nc(Nc3ccc(Oc4ccccc4)cc3)c2cc1OC [TCMDC-138238],-17.62%
8,O=C(CCN1CCCCC1)Nc1ccc(Nc2nccc(NCC(O)c3ccccc3)n2)cc1 (stereo not drawn) [TCMDC-136464],-29.58%
9,CN1CCN(c2ccnc3ccc(NC(=O)Cc4cccc(Cl)c4Cl)cc23)CC1 [TCMDC-139274],-28.12%
10,CNCc1ccc2nc(-c3coc(Cc4cc(Cl)ccc4OCC(C)C)n3)[nH]c2c1 [TCMDC-136808],13.07%
11,COc1cc(C)cc(CN2CCC(Cc3ccccc3)CC2)c1O [TCMDC-124540],-75.55%
12,Fc1cc(Cl)ccc1Nc1ccnc2cc(-c3ccc(CN4CCCCC4)o3)ccc12 [TCMDC-138396],9.087%
13,Cc1cc(N(C)C)nc(Nc2ccc(NC(=O)C(C)Oc3ccccc3)cc2)n1 (stereo not drawn) [TCMDC-124974],7.49%
14,NS(=O)(=O)CCc1cccc(Nc2nccc(-c3c(-c4cccc(NC(=O)c5c(F)cccc5F)c4)nn4ccccc34)n2)c1 [TCMDC-135791],-73.1%
15,O=C(Nc1cccc(Cl)c1)OC1CCCN2CCCCC12 (stereo not drawn) [TCMDC-132073],14.89%
16,CN1CCCN(Cc2cccc(-c3cccc(NC(=O)c4cccc(C#N)c4)c3)c2)CC1 [TCMDC-132661],20.56%
17,O=C(/C=C/c1ccc(Cl)c(Cl)c1)N(Cc1ccccc1)C1CCC(CN2CCC(c3c[nH]c4ccccc34)CC2)CC1 (stereo not drawn) [TCMDC-140359],26.1%
18,CC1(C)N=C(N)N=C(N)N1OCCCOc1cccc(C(=O)O)c1 [TCMDC-124025],22.26%
19,O=C(Nc1ccsc1)Nc1cccc(-c2cccc(-c3nc4ccc(C(F)(F)F)cc4[nH]3)c2)c1 [TCMDC-133214],-52.37%
20,CCN1CCN(CCCNc2c3ccc(Cl)cc3nc3ccc(O)cc23)CC1 [TCMDC-137583],70.77%
21,O=[N+]([O-])c1cccc(CNC2CCN(Cc3ccc(-c4ccccc4)cc3)CC2)c1 [TCMDC-141203],57.53%
22,CCOC(=O)c1cnc2c(C(F)(F)F)cccc2c1Nc1ccc(O)cc1 [TCMDC-125649],-55.53%
23,COc1ccc(-c2cnc(NCc3ccccc3)nc2)cc1CNC1CCN(C)CC1 [TCMDC-134121],34.84%
